From PubChem BioAssay
In the library only some 2.3% were active in any assay of this set; here they are far more common.
ADAM17 inh = ADAM17 inhibitors, primary screen, biochemical, QFRET | Disintegrin and metalloproteinase domain-containing protein 17 (Homo sapiens), P78536 | recombinant ADAM17, EDANS/DABCYL FRET peptide cleavage | inhibition, % at 6.95 µM | actives 0.83% (n = 370,000) | AID 720648, 2013;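 active means inhibition above the mean of compounds lying between control limits plus 3 SD, set per campaign, cut at about 8.5% in these data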;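 further: 0% = DMSO-only wells as the low control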
KLK7 zymogen act = proKLK7 zymogen activators, primary screen, biochemical, fluorescence intensity. actives 0.9% (n = 370,000). purified proKLK7, EDANS-DABCYL substrate fluorescence; 100% is mature enzyme control, 0% vehicle. activation, % at 7 µM. Kallikrein-7 (Homo sapiens), P49862;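 active means activation above the mean of all tested compounds plus 3 SD, computed per campaign excluding outliers beyond control limits, cut at about 13% in these data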
Target sequence (P49862 whole entry, looked up): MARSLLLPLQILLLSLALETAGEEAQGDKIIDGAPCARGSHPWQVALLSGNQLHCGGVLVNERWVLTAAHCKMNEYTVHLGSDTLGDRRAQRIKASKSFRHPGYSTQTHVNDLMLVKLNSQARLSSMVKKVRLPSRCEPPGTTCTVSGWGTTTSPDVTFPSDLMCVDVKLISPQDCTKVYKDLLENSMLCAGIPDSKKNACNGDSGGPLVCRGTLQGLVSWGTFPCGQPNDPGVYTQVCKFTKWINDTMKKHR
ADAM10 inh = human ADAM10 inhibitors, primary screen, biochemical, QFRET, HTS; actives 0.62% (n = 370,000); AID 720582, 2013; recombinant ADAM10, EDANS/DABCYL FRET peptide cleavage, 3 h; inhibition, % at 7 µM; Disintegrin and metalloproteinase domain-containing protein 10 (Homo sapiens), O14672;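 active means inhibition above a per-campaign cutoff equal to the mean of compounds falling between control-based bounds plus 3 SD, cut at about 20% in these data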;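 further: 0% = DMSO wells while the 100% control is not disclosed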
V-ATPase pH = regulators of yeast V-ATPase proton pumping, primary screen, pHLuorin cytosolic pH fluorescence; actives 0.37% (n = 350,000); S. cerevisiae; response, % at 10 µM; in the data active means response mostly above about 7.3%, no sharp cut-off; inactive means mostly below about 5.4%; further: actives read high
ADAM10 counter = ADAM10 inhibitors, counter-screen for ADAM17 exosite inhibitor project, biochemical, FRET, human ADAM10 | actives 47% (n = 2,900) | inhibition, % at 6.95 µM | shares compounds with ADAM17 inh | recombinant ADAM10, EDANS/DABCYL FRET peptide cleavage, 3 h;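 active means mean inhibition over the triplicate runs exceeds the activity threshold set in the earlier primary screen, cut at about 20% in these data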;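 further: 0% = DMSO wells and 100% = marimastat wells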
ADAM17 confirm = ADAM17 inhibitors, hit retest, confirmation, biochemical, QFRET peptide cleavage | AID 743257, 2014 | shares compounds with ADAM17 inh | inhibition, % at 6.95 µM | recombinant ADAM17, EDANS/DABCYL QFRET peptide cleavage | actives 65% (n = 2,900);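 active means mean inhibition across replicates above the hit cutoff set in the primary screen, cut at about 8.5% in these data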;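 further: 0% = DMSO wells and 100% = marimastat wells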
* hit, by the source's call; nt = not tested or not shown.

SMILES | ADAM17 inh | KLK7 zymogen act | ADAM10 inh | V-ATPase pH | ADAM10 counter | ADAM17 confirm
Cc1ccc(NC(CNS(=O)(=O)c2ccc(Cl)cc2)c2ccccc2)cc1 (stereo not given) | 13* | 0 | 15 | 2 | 31* | 15*
CCCCNC(=O)C[C@H]1C[C@@]2(C(=O)OC)C(=C[C@H](COCc3ccccc3)O[C@@H]2C)N(Cc2ccccc2)C1=O | -5 | 0 | -1 | nt | nt | nt
COc1ccc(CNC(=O)O[C@H]2CC[C@@]34CCCN3C(=O)CCC[C@H]4[C@H]2C)cc1 | 3 | nt | 4 | nt | nt | nt
O=C(Nc1ccc(F)cc1)OCc1cn(Cc2ccccc2Cl)nn1 | -1 | 0 | 5 | nt | nt | nt
N#CCC(CNc1ncc(C(F)(F)F)cc1Cl)OC(=O)c1ccc(Cl)cc1Cl (stereo not given) | 9.6* | 0 | 10 | 1 | 41* | 19*
